Laboratory results published in PubChem BioAssay (NCI).
This is part of a sample that, as a whole, favours compounds with a hit. Of some 79,000 tested, about 15% had one in any assay. Calls of active or inactive are those of the source. No stated cut-off is given here; in the data, active means growth inhibition above about 70%; inactive means the rest.

How the values were obtained:
[1] = NCI Yeast Anticancer Drug Screen. Data for the rad50 strain (AID 155);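 further: 0% = growth of vehicle-only cultures of the same strain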; conditions: S. cerevisiae rad50 strain growth inhibition; at 50.0 µM; active compounds read high
Procedure, shortened: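 Cells are treated with compound, grown, and their growth is then scored against vehicle-only cultures of the same repair-deficient yeast strain.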

[2] = NCI Yeast Anticancer Drug Screen. Data for the mec2-1 strain (AID 157); conditions: S. cerevisiae mec2-1 strain, at 50.0 µM, active compounds read high
Procedure, shortened: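 Mutant yeast (mec2-1) grown with compound; growth inhibition relative to vehicle control reported.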

[3] = NCI Yeast Anticancer Drug Screen. Data for the sgs1 mgt1 strain (AID 161);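 further: 0% = growth of cultures given vehicle only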; conditions: S. cerevisiae sgs1 mgt1 strain, at 50.0 µM, active compounds read high
Procedure, shortened: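 Growth of a repair-deficient yeast mutant was monitored after compound treatment and expressed as inhibition relative to vehicle-treated cultures.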

[4] = NCI Yeast Anticancer Drug Screen. Data for the cln2 rad14 strain (AID 165);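 further: 0% = growth equal to vehicle treated cultures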; conditions: S. cerevisiae cln2 rad14 strain, at 50.0 µM, active compounds read high
Procedure, shortened: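 Readout is yeast growth inhibition versus vehicle-treated controls, using a strain with cln2 and rad14 alterations exposed to compound.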

[5] = NCI Yeast Anticancer Drug Screen. Data for the bub3 strain (AID 167); conditions: S. cerevisiae bub3 mutant strain, at 50.0 µM, active compounds read high
Procedure, shortened: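 Part of a panel of yeast mutants defective in DNA damage repair or cell cycle regulation. Each strain is grown with compound, and inhibition is calculated relative to solvent-treated cultures.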

[6] = NCI Yeast Anticancer Drug Screen. Data for the mlh1 rad18 strain (AID 175); conditions: S. cerevisiae mlh1 rad18 strain growth inhibition; at 50.0 µM; active compounds read high
Procedure, shortened: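 Genetically defined yeast (DNA repair-deficient) exposed to compounds; growth inhibition determined relative to vehicle.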

Measured: growth inhibition

CC/C(Cl)=N\OC(=O)Nc1ccccc1OC(F)(F)F
inactive: [1] -24.1% | [2] -15.4% | [4] -13.6% | [5] 18.6% | [6] -89.6%
active: [3] 87.2%

COc1ccc(OC(C)C(=O)O)c2c1CCCC2=O (stereo unspecified)
inactive: [1] 21.6% | [2] 6.3% | [3] -17.1% | [4] 25.6% | [5] 5.15% | [6] 22.7%

COc1ccc(NC(=O)C(=O)C2NC(=S)NC2=O)c(OC)c1 (stereo unspecified)
inactive: [1] 34.4% | [2] 16.5% | [3] 11.6% | [4] 15.3% | [5] 3% | [6] 3.2%

Cc1nc2c(c(-c3ccccc3)n1)Cc1ccccc1O2
inactive: [1] -4.05% | [2] -12.4% | [3] 7.55% | [4] -10.5% | [5] 25.8% | [6] 0%

C/C(=C\C(=N\Nc1nc(C)cc(=O)[nH]1)c1ccccc1)c1ccccc1
inactive: [1] 12.4% | [2] -11.4% | [3] -8.75% | [4] 3.45% | [5] 6.8% | [6] -2.2%

CC(CC(=O)Nc1ccc(NC(=O)CC(C)N=NC(N)=S)cc1)N=NC(N)=S (stereo unspecified)
inactive: [1] 30.6% | [2] 3.95% | [3] -5.35% | [4] -27.2% | [5] 1.75% | [6] 14%

COC(=O)c1nc(N)nc(C(=O)OC)c1C(=O)c1cc(Cl)ccc1Cl
inactive: [1] -8.35% | [2] -7.9% | [3] -1.25% | [4] -18.2% | [5] -6.3% | [6] -5.65%

Cc1cn(C2CC(O)C(CO)O2)c(=O)nc1N1CCCC1 (stereo unspecified)
inactive: [1] -4.2% | [2] -7.4% | [3] -12.9% | [4] -8.55% | [5] -0.4% | [6] 0.55%

Cc1cc(C)cc([N+](=O)[O-])c1
inactive: [1] 8.5% | [2] -19% | [3] 1.3% | [4] 20.1% | [5] 4.65% | [6] -26.3%

CCOCC1OCCCO1
inactive: [1] -13.5% | [2] 12.4% | [3] 1.6% | [4] -9.85% | [5] -10% | [6] 7.15%

N#Cc1cccc(Nc2ccccc2SSc2ccccc2Nc2cccc(C#N)c2)c1
inactive: [1] 13.1% | [2] 7.6% | [3] 17.5% | [4] -7.4% | [5] 3.95% | [6] 12.8%

C/C(=N/NC(=O)C(N)=O)C(CC(C(=O)Nc1ccccc1C)/C(C)=N\NC(=O)C(N)=O)C(=O)Nc1ccccc1C (stereo unspecified)
inactive: [1] 0.75% | [2] -0.6% | [3] -8.1% | [4] -12.2% | [5] 8.05% | [6] -12.6%

C=CCS(=O)CC(NC(=O)c1ccccc1)C(=O)O (stereo unspecified)
inactive: [1] -32% | [2] -3.75% | [3] 20.6% | [4] -15.4% | [5] 4.1% | [6] -13.4%

CC1CCC2(CC1)CC(=O)N(N1CCCCC1)C2=O (stereo unspecified)
inactive: [1] 11.3% | [2] 10.8% | [3] 26.8% | [4] 17.1% | [5] 3.3% | [6] 23.9%

Cc1ccc(-c2cn3c(nc4ccccc43)c(C)n2)cc1
inactive: [1] -27.5% | [2] 5.5% | [3] 15.3% | [4] -7.95% | [5] 13% | [6] -29.5%

NC(=O)c1cccnc1
inactive: [1] 15.1% | [2] -41.4% | [3] 5.1% | [4] -27.2% | [5] -12.9% | [6] 9.95%

CCOC(=O)CCCc1ccccc1
inactive: [1] -13.2% | [2] -32.5% | [3] -2.65% | [4] 32.2% | [5] 4.05% | [6] -2.25%

CCOc1ccc(OCC)c2c1C(=O)c1ccccc1C2=O
inactive: [1] -6.8% | [2] 15.3% | [3] 1.15% | [4] -1.3% | [5] 9.15% | [6] -5.8%

C=C1CCC23CC(CC[C@@H]2[C@@]12C[C@@H](c1ccoc1)OC2=O)OC3=O (stereo partly specified)
inactive: [1] 2.6% | [2] -12.6% | [3] -8.6% | [4] -5.1% | [5] 5.35% | [6] 1.8%

NNC(=O)COCC(=O)NN
inactive: [1] -17.5% | [2] -27.2% | [3] -24.5% | [4] -9.1% | [5] -15.2% | [6] -25.1%

NN1CC(=O)N(c2ccccc2)CC1=O
inactive: [1] 0.5% | [2] 4.45% | [3] -0.6% | [4] 42.8% | [5] -7.65% | [6] 4.7%

O=c1[nH]c(=O)n(C2CC(O)C(CO)O2)cc1NN=NCCc1ccccc1 (stereo unspecified)
inactive: [1] -24.3% | [2] 0.75% | [3] 5.05% | [4] 4.85% | [5] 1.9% | [6] 10.8%

O=C(Nc1ccc(S(=O)(=O)N2CCCCC2)cc1)OC1CCCC1
inactive: [1] 3.85% | [2] 14.7% | [3] 1.15% | [4] 18.9% | [5] 14.8% | [6] -12.6%

CSC(=S)N/N=C(\c1ccccc1)c1ccccn1
inactive: [1] 0.3% | [2] 13.2% | [3] 0.85% | [4] 10.4% | [5] 21.2% | [6] 5.75%

COC(=O)C1=C(C)NC(C)=C(C(=O)OC)C1c1cccc(NO)c1
inactive: [1] 9.6% | [2] 16.4% | [3] 47.4% | [4] 24% | [5] 43.3% | [6] 2.85%

O=C(O)CCSc1ccccc1[N+](=O)[O-]
inactive: [1] 31.6% | [2] -8.6% | [3] 23.4% | [4] -10.3% | [5] -0.9% | [6] 19.9%

O=C(Nc1ccccc1O)c1ccc(Cl)c(Cl)c1
inactive: [1] -7.6% | [2] 32% | [3] 33.2% | [4] -23.2% | [5] 49% | [6] 36.2%

O=c1c(CN(CCO)CCO)c(-c2ccccc2)sc2ccccc12
inactive: [1] -3.45% | [2] -24.6% | [3] -28.1% | [4] 13.1% | [5] -13.8% | [6] 14.7%

Oc1ccccc1-n1nc2ccc3nonc3c2n1
inactive: [1] -16.8% | [2] -61.1% | [3] -38.9% | [4] -35.9% | [5] -1% | [6] -40.5%

CCOC(=O)C(Br)(C(=O)OCC)C(C)C
inactive: [1] 3.75% | [2] -0.8% | [3] -16.8% | [4] -16% | [5] 10.8% | [6] 9.1%

CCNc1nc2ccccc2nc1NCC
inactive: [1] -18.1% | [2] -5.6% | [3] 1.45% | [4] 16.1% | [5] -13.3% | [6] 3.15%

CCOC(=O)C1(C(=O)OCC)CC1c1ccccc1 (stereo unspecified)
inactive: [1] 4.6% | [2] -32.5% | [3] 5.5% | [4] -0.6% | [5] -11.7% | [6] -3.2%

COc1ccc(Cl)c2c(=O)c3ccc4c(c3[nH]c12)C(=O)c1ccccc1C4=O
inactive: [1] 21.8% | [2] -5.6% | [3] 4.25% | [4] -17.6% | [5] 3.8% | [6] 4.65%

C[C@]12CCC(=O)C=C1CC[C@@H]1C2CC[C@]2(C)NC(=O)C(C#N)CC12 (stereo partly specified)
inactive: [1] -29.1% | [2] -10.2% | [3] -14.9% | [4] -23.9% | [5] -15.2% | [6] -9.6%

OCC1=CC(c2ccccc2)(c2ccccc2)c2ccccc21
active: [1] 95.2% | [2] 96.3% | [3] 96.7% | [4] 93.2% | [5] 95.5% | [6] 95.4%

O=C1Cc2ccccc2CN1
inactive: [1] -6.95% | [2] 13.3% | [3] -3.5% | [4] 19.6% | [5] 2.15% | [6] 32.3%
